Structures are written as SMILES. About 79,000 compounds went through this panel and 15% of them were active in at least one assay; those are over-represented in the sample as a whole. A number with no mark means an inactive call. Activity calls are given as the source filed them. No stated cut-off is given here; in the data, active means growth inhibition above about 70%; inactive means the rest.

This assay can be described thus: NCI Yeast Anticancer Drug Screen. Data for the mgt1 strain (AID 153). The following applies: S. cerevisiae mgt1 mutant growth inhibition, hits give high values. The procedure:
Growth inhibition of yeast strains with defined genetic alterations is measured as a screen for potential anti-cancer activity. Selected strains with alterations in DNA damage repair or cell cycle control were exposed to compounds and growth inhibition was measured relative to vehicle treated controls. The strain used in this assay is mgt1

Consider `O=C(Oc1ccc([N+](=O)[O-])cc1)c1ccc([N+](=O)[O-])cc1`, for which the growth inhibition runs as follows: (at 1.2 µM) 0%; (at 3.7 µM) 1%; (at 11.0 µM) 2%; (at 33.0 µM) 9%; (at 100.0 µM) 13%.
The matching figures for `O=C1/C(=C/c2ccc(Cl)c(Cl)c2)CNC/C1=C\c1ccc(Cl)c(Cl)c1`: 5%, 13%, 35%, 69% and 94% (active).
With `O=C(CCCN1CCC(Nc2ccc(F)cc2)(c2nnnn2C2CCCCC2)CC1)c1ccc(F)cc1`, the growth inhibition is, setting by setting: (at 1.2 µM) -2%; (at 3.7 µM) -3%; (at 11.0 µM) -6%; (at 33.0 µM) 2%; (at 100.0 µM) 98% (active).
Taken in the same sequence, the figures for `CC1(C)C(O)OC(O)C1(C)C` (stereo not given) were -1%, -1%, 2%, 16% and 10%.
The matching figures for `O=C(/C(=C/c1ccc(O)cc1)c1ccccc1)c1ccccc1`: -4%, -2%, 51%, 99% (active) and 89% (active).
Taken in the same sequence, the figures for `O=C(NNc1ccccc1)C(CCCCNS(=O)(=O)Cc1ccccc1)NS(=O)(=O)Cc1ccccc1` (stereo not given) were 0%, 11%, 13%, 18% and 18%.
On to `CCN(CC)CCNc1ccc2ncn3c4ccc(O)cc4c(=O)c1c23`, for which the growth inhibition is, setting by setting: (at 1.2 µM) -3%; (at 3.7 µM) -6%; (at 11.0 µM) -1%; (at 33.0 µM) 1%; (at 100.0 µM) 1%.
As for `CC1(C)CC(=O)C(C(=O)Nc2cccs2)=C(O)C1`, the growth inhibition was 10% (at 1.2 µM); 18% (at 3.7 µM); 35% (at 11.0 µM); 92% (active) (at 33.0 µM); 98% (active) (at 100.0 µM).

(Values after PubChem BioAssay (NCI).)
